Results filed as inconclusive are left out. Active and inactive are the calls of the source. Unless noted, calls come from the whole dose curve; as a rule, active = well fitted curve in the direction sought with a large enough effect in the repeat runs; inconclusive = weak or mixed curves; inactive = no such curve, though single readings can be large; an effect the other way counts as inactive or inconclusive. Non-standard residues stand in square brackets, D forms with d. Residues, ends and D or L forms follow the SMILES beside them. *: point of attachment. Sta = CC(C)C[C@H](N)[C@@H](O)CC(=O)O; Isovaleryl = CC(C)CC(=O)*
Key:
[1] = qHTS RealTime-Glo MT Cell Viability Assay in HEK293 cells - 8 hour (AID 1224887); note: top concentration of the series differs between compounds; nearly all actives have a fitted effect of over 50% in size
Outline: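 HEK293 + NanoLuc + prosubstrate, 600 cells/well; 5 h, 37 C/5% CO2; compound 23 nL in DMSO by pintool; 37 C; luminescence read at 0, 8, 16, 24, 32 and 40 h time points.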

[2] = A CellTox Green Cytotoxicity Assay to monitor cytotoxicity in HEK293 cells - 16 hour (AID 1224888); note: nearly all actives have a fitted effect of over 35% in size
Outline: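 Tox21 screen in HEK293: membrane-impermeant cyanine dye fluoresces on binding dead-cell DNA; compound pinned 5 h post-seeding, plates held at 37 C, signal read repeatedly through 40 h.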

[3] = qHTS RealTime-Glo MT Cell Viability Assay in HepG2 cells - 0 hour (AID 1224889); note: nearly all actives have a fitted effect of over 50% in size
Outline: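 Luminescence read-out: viable HepG2 cells reduce a prosubstrate to a NanoLuc substrate, giving a signal proportional to live cell number. Reads taken at 0, 8, 16, 24, 32 and 40 h of compound exposure at 37 C.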

[4] = A CellTox Green Cytotoxicity Assay to monitor cytotoxicity in HepG2 cells - 8 hour (AID 1224890); note: nearly all actives have a fitted effect of over 45% in size; note: potency is the fitted concentration of half-maximal effect
Outline: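 Measurements at 0, 8, 16, 24, 32 and 40 h of treatment captured CellTox Green fluorescence in HepG2 cells that had been co-plated with reagent and preincubated 5 h at 37 C/5% CO2.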

[5] = qHTS assay to identify small molecule antagonists of the estrogen receptor alpha (ER-alpha) signaling pathway using the BG1 cell line in the presence of 0.1 nM 17-beta-estradiol - cell viability counter screen (AID 1259241); note: nearly all actives have a fitted effect of over 40% in size
Outline: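 The cell line endogenously expresses full-length ER-alpha and carries four EREs driving luciferase. Cells are cultured 5 days hormone-free, treated 22 hr with compounds and 0.1 nM estradiol, then viability is read by fluorescence.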

[6] = qHTS assay to identify small molecule antagonists of the androgen receptor (AR) signaling pathway using the MDA cell line in the presence of 0.5 nM R1881 - cell viability counter screen (AID 1259242); note: nearly all actives have a fitted effect of over 45% in size
Outline: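 Concentration-response screen of compounds for toxicity in MDA-kb2 reporter cells: 16 hr at 37C with 0.5 nM R1881, endpoint live-cell protease fluorescence measured in the reporter wells.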

[7] = qHTS assay to identify small molecule HDAC inhibitors (AID 1259364);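 note: wild-type HCT-116 cells with endogenous class I/II HDAC activity; top concentration of the series differs between compounds; nearly all actives have a fitted effect of over 45% in size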
Outline: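 Screening used wild-type human colon HCT-116 cells incubated overnight, dosed with compounds for 2 hours, and assayed with a homogeneous luminogenic HDAC I/II reagent for 30 minutes at room temperature.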

[8] = molecular target: Estrogen receptor (Homo sapiens) (UniProt P03372); test: qHTS assay to identify small molecule antagonists of the estrogen receptor alpha (ER-alpha) signaling pathway using the BG1 cell line in the presence of 0.1 nM 17-beta-estradiol (AID 1259244); note: nearly all actives have a fitted effect of over 50% in size
Outline: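 Compounds were tested against 0.1 nM (final) 17beta-estradiol in VM7Luc4E2 cells, which express full-length ER-alpha and an ERE-luciferase reporter; luminescence was recorded following 22 h exposure.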

[9] = molecular target: Androgen receptor (Homo sapiens) (UniProt P10275); test: qHTS assay to identify small molecule antagonists of the androgen receptor (AR) signaling pathway using the MDA cell line in the presence of 0.5 nM R1881 (AID 1259243); note: nearly all actives have a fitted effect of over 50% in size
Outline: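 With R1881 held at 0.5 nM (final), compound effects on MMTV-luciferase expression in MDA-kb2 cells were scored by luminescence after a 16 hr, 37C incubation.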

[10] = qHTS assay to identify small molecule phospholipidosis (PLD) inducers (AID 1259344; active = well fitted curve in the direction sought with a large enough effect; an effect the other way counts as inactive or inconclusive)
Outline: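 Phospholipid accumulation was scored by imaging: fixed, Hoechst-counterstained HepG2 cells stained with LipidTOX Red after 24 h compound exposure at 37 C. Read-outs were pit count and pit intensity per well or per cell, with amiodarone and DMSO controls.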
% is set by controls: 0 for no effect and ±100 for the full control effect.

Sequence of Androgen receptor (Homo sapiens) (P10275 whole entry, looked up): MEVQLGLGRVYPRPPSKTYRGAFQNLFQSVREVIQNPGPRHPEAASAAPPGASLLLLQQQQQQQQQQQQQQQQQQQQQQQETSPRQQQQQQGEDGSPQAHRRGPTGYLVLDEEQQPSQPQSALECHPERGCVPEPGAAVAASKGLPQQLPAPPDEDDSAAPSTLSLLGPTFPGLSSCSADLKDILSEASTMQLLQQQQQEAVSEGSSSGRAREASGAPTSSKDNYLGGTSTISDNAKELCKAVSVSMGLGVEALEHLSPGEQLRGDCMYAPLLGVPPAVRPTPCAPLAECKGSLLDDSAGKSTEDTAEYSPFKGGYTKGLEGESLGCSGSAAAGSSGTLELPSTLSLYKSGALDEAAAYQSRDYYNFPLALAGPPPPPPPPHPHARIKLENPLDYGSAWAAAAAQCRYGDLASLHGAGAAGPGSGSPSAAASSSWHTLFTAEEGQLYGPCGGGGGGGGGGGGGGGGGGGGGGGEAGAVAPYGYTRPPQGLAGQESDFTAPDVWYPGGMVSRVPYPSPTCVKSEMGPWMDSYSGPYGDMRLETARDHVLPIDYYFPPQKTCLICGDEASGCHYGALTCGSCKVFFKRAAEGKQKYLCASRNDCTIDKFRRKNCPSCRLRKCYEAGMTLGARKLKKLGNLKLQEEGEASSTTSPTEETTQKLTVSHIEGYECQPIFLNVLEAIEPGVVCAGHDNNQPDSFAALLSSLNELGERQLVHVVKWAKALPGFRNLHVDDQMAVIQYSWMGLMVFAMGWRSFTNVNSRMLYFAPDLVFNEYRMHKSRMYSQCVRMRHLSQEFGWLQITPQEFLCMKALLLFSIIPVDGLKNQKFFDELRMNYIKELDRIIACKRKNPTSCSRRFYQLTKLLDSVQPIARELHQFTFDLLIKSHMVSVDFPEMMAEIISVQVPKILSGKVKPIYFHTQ
Sequence of Estrogen receptor (Homo sapiens) (P03372 whole entry, looked up): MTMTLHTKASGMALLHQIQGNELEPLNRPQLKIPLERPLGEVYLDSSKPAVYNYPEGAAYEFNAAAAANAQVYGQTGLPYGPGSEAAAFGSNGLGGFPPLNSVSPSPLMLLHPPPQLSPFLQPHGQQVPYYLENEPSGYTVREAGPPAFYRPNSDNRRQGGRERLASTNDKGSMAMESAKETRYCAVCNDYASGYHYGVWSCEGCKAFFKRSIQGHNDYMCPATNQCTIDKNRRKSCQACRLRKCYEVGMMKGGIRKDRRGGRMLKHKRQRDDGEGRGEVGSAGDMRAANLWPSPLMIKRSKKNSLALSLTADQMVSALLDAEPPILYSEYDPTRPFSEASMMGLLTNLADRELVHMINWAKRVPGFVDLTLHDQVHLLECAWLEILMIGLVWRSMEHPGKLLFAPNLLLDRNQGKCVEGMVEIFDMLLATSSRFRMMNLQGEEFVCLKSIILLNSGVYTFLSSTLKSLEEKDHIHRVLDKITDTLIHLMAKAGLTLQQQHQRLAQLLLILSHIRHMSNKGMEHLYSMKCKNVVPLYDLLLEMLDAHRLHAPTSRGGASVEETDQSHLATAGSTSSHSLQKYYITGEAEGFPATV

CCCCCC(CC)OC(=O)CCCOc1ccc(Cl)cc1Cl (stereo unspecified)
inactive: outcome [1] | Potency [2] | Potency [3] | Potency [4] | outcome [5] | outcome [6] | Potency [7]

O=c1c(O)c(O)c1=O
inactive: outcome [1] | Potency [2] | Potency [3] | Potency [4] | outcome [5] | outcome [6] | Potency [7]

CCCCCCCCCCCCCCCC/C=C/C1CC(=O)OC1=O (stereo unspecified)
inactive: outcome [1] | Potency [2] | Potency [3] | Potency [4] | outcome [5] | outcome [6] | Potency [7]

Cc1cc(O)c(Cl)cc1C
inactive: outcome [1] | Potency [2] | Potency [3] | outcome [5] | outcome [6] | outcome [8] | Potency [7]

CC12CCCC=C1C(=O)OC2=O (stereo unspecified)
inactive: outcome [1] | Potency [3] | Potency [4] | outcome [5] | outcome [6] | Potency [9] | Potency [7]

COC(=O)c1cc(Cl)c(NC(C)=O)cc1OC
inactive: outcome [1] | Potency [3] | Potency [4] | outcome [5] | outcome [6] | Potency [9] | Potency [7]

CCCC(=O)C(CC)Sc1ccoc1C (stereo unspecified)
inactive: outcome [1] | Potency [2] | Potency [4] | outcome [5] | outcome [6] | Potency [9] | outcome [8] | Potency [7]

CCCCCCCCCCCBr
inactive: outcome [1] | Potency [2] | Potency [3] | Potency [4] | outcome [5] | outcome [6] | Potency [7]

CC(C)(O)c1ccc(C(C)(C)O)cc1
inactive: outcome [1] | Potency [2] | Potency [3] | Potency [4] | outcome [5] | outcome [6] | Potency [7]

CCCCCCCC(=O)N(C)C
inactive: outcome [1] | Potency [2] | Potency [3] | outcome [5] | outcome [6] | outcome [8] | Potency [7]

CCOCCOCCOC(C)=O
inactive: outcome [1] | Potency [2] | Potency [3] | Potency [4] | outcome [5] | outcome [6] | Potency [7]

CN(C)c1cc(NC(=O)CNC(C)(C)C)c(O)c2c1C[C@H]1C[C@H]3[C@H](N(C)C)C(=O)C(C(N)=O)=C(O)[C@@]3(O)C(=O)C1=C2O
inactive: outcome [1] | Potency [3] | Potency [4] | outcome [5] | outcome [6] | Potency [9] | outcome [8] | Potency [10] | Potency [7]

CC(=O)OC1CCC(C(C)(C)C)CC1 (stereo unspecified)
inactive: outcome [1] | Potency [3] | Potency [4] | outcome [5] | outcome [6] | Potency [9] | outcome [8] | Potency [7]

CCCc1ccc(O)c(OC)c1
inactive: outcome [1] | Potency [2] | Potency [3] | Potency [4] | outcome [5] | outcome [6] | Potency [7]

Cc1ccc(O)c(C(=O)c2ccccc2)c1
inactive: outcome [1] | Potency [2] | Potency [3] | Potency [4] | outcome [5] | outcome [6] | Potency [7]

CCC(C)(C)C
inactive: outcome [1] | Potency [2] | Potency [3] | Potency [4] | outcome [6] | Potency [7]

CC(C)CC(=O)N[C@H](C(=O)N[C@H](C(=O)N[C@@H](CC(C)C)[C@@H](O)CC(=O)N[C@@H](C)C(=O)N[C@@H](CC(C)C)[C@@H](O)CC(=O)O)C(C)C)C(C)C (Isovaleryl-VV[Sta]A[Sta]-OH)
inactive: outcome [1] | Potency [2] | Potency [3] | outcome [5] | outcome [6] | Potency [10] | Potency [7]

CCOc1ccccc1OCCN[C@H](C)Cc1ccc(OC)c(S(N)(=O)=O)c1
inactive: outcome [1] | Potency [3] | Potency [4] | outcome [5] | outcome [6] | Potency [10] | Potency [7]

CC(=O)c1c(C)cc(C(C)(C)C)cc1C
inactive: Potency [2] | Potency [3] | outcome [5] | outcome [6] | Potency [7]
active: Potency [4] 43.6 µM

CCCCOCCCC
inactive: outcome [1] | Potency [3] | Potency [4] | outcome [5] | outcome [6] | outcome [8] | Potency [7]

CC(C)c1cc(C(C)C)cc(C(C)C)c1
inactive: outcome [1] | Potency [3] | Potency [4] | outcome [5] | outcome [6] | outcome [8] | Potency [7]

COC(C)(C)CC(C)=O
inactive: outcome [1] | Potency [3] | Potency [4] | outcome [5] | outcome [6] | Potency [9] | Potency [7]

CC/C=C\CCOC(=O)c1ccccc1
inactive: Potency [2] | Potency [3] | Potency [4] | outcome [5] | outcome [6] | Potency [9] | outcome [8]

O=S(=O)(O)c1ccc(Cl)cc1
inactive: outcome [1] | Potency [3] | Potency [4] | outcome [5] | outcome [6] | outcome [8]

CCN(CC)CC(=O)Oc1ccc(NC(C)=O)cc1
inactive: Potency [2] | Potency [3] | Potency [4] | outcome [5] | outcome [6] | Potency [9] | Potency [7]

Cc1ccc(Br)cc1
inactive: outcome [1] | Potency [3] | Potency [4] | outcome [5] | outcome [6] | outcome [8] | Potency [7]

C[C@@H]1CC[C@@]2(OC1)O[C@H]1C[C@H]3[C@@H]4CC[C@H]5C[C@@H](O)CC[C@]5(C)[C@H]4CC(=O)[C@]3(C)[C@H]1[C@@H]2C
inactive: activity change, negative = cytotoxicity [1] 2.92% [at 6.97 µM] | activity change, negative = cytotoxicity [3] 5.89% [at 6.97 µM] | cytotoxicity increase [4] -0.434% [at 6.97 µM] | activity change, negative = cytotoxicity [5] -0.428% [at 8.39 µM] | viability change, negative = cytotoxic [6] 4.91% [at 8.39 µM] | activity change, negative = inhibition [8] 0.329% [at 8.39 µM] | Potency [10] | activity change, negative = inhibition [7] 8.02% [at 8.39 µM]

Source: PubChem BioAssay (Tox21)
